Experimental data as given in PubChem BioAssay AID720549 (National Center for Advancing Translational Sciences (NCATS), 2013).
Records with an inconclusive call do not appear. Unmarked numbers belong to inactive results. Active and inactive are the calls of the source. Calls come from the whole dose curve; as a rule, active = well fitted inhibition curve with a large enough effect; inconclusive = small, poorly fitted or top-dose-only effect; inactive = flat fitted curve, though single readings scatter.

molecular target: RecQ-like DNA helicase BLM (Homo sapiens) (UniProt P54132); assay: qHTS for Inhibitors of Bloom's syndrome helicase (BLM): Helicase ATPase Orthogonal Confirmatory Assay for SAR; details: purified BLM helicase ATPase activity assay; series mostly up to 57.1 µM; activity change, negative = inhibition: at the top concentration
Excerpt: Human RecQ DNA helicases participate in maintenance of genome stability and DNA repair. While other types of helicases have been explored as targets for drug development, members of the RecQ family have remained less well characterized. Mutations of the Bloom helicase gene have been associated with the rare human genetic disease called Bloom syndrome. […] Moreover, identified inhibitors can be used in cells and animal models to examine the consequences of inhibition on the survival of cancer cells where it has been shown that BLM plays an important role.
A fluorescence-based, biochemical assay in 1536 well format was developed to evaluate inhibition of BLM DNA unwinding activity. This assay was used to screen the MLPCN library. The resulting compounds were subjected to orthogonal and secondary biochemical assays to triage the initial hits, to classify compounds based on mode of action and to derive structure activity relationships (SARs) of candidate effectors. The data herein is the result of the Helicase ATPase orthogonal confirmatory assay. This luminescence assay employs a purified BLM enzyme and a single stranded BLM oligo substrate ([…]). For this assay increase in luminescence signal is greater than or equal to 700 RLU. Inhibition is the desired outcome for this assay.
NIH Chemical Genomics Center [NCGC]
NIH Molecular Libraries Probe Centers Network [MLPCN]
Assay Submitter (PI): Opher Gileadi, Structural Genomics Consortium, University of Oxford, UK
Three microliter of reaction buffer (25mM Tris-HCl pH 8.0, 50mM NaCl, 2mM MgCl2, 1mM DTT, and 0.01% Tween- 20, and 2nM BLM enzyme) was dispensed into a 1536-well assay plates (Greiner, solid white medium-binding) via Aurora Discovery BioRAPTR Flying Reagent Dispenser (FRD). Compounds (23nl each in columns 5-48) and control (23nl each in column 2 as dose-response) were transferred via a Kalypsys pintool equipped with a 1536-pin array. The plates were incubated for 15 min at room temperature followed by addition of 1 ul of substrates (200nM single-stranded oligonucleotide and 100uM ATP, final concentrations) to start the reaction. After 15 min., the reaction was terminated by the addition of 2.5ul of ADP-Glo Reagent I (Promega) to each well and incubation at room temperature for 30 min. Next, 5ul of ADP-Glo Reagent II (Promega) was added to each well. After 30 min at room temperature, the luminescence signal was detected using the ViewLux CCD imager. The data was normalized against no-inhibitor and no-enzyme controls and the resulting percent inhibition data were fitted to a sigmoidal dose response using a four-parameter Hill equation.

Chain of RecQ-like DNA helicase BLM (Homo sapiens) (P54132 whole entry, looked up): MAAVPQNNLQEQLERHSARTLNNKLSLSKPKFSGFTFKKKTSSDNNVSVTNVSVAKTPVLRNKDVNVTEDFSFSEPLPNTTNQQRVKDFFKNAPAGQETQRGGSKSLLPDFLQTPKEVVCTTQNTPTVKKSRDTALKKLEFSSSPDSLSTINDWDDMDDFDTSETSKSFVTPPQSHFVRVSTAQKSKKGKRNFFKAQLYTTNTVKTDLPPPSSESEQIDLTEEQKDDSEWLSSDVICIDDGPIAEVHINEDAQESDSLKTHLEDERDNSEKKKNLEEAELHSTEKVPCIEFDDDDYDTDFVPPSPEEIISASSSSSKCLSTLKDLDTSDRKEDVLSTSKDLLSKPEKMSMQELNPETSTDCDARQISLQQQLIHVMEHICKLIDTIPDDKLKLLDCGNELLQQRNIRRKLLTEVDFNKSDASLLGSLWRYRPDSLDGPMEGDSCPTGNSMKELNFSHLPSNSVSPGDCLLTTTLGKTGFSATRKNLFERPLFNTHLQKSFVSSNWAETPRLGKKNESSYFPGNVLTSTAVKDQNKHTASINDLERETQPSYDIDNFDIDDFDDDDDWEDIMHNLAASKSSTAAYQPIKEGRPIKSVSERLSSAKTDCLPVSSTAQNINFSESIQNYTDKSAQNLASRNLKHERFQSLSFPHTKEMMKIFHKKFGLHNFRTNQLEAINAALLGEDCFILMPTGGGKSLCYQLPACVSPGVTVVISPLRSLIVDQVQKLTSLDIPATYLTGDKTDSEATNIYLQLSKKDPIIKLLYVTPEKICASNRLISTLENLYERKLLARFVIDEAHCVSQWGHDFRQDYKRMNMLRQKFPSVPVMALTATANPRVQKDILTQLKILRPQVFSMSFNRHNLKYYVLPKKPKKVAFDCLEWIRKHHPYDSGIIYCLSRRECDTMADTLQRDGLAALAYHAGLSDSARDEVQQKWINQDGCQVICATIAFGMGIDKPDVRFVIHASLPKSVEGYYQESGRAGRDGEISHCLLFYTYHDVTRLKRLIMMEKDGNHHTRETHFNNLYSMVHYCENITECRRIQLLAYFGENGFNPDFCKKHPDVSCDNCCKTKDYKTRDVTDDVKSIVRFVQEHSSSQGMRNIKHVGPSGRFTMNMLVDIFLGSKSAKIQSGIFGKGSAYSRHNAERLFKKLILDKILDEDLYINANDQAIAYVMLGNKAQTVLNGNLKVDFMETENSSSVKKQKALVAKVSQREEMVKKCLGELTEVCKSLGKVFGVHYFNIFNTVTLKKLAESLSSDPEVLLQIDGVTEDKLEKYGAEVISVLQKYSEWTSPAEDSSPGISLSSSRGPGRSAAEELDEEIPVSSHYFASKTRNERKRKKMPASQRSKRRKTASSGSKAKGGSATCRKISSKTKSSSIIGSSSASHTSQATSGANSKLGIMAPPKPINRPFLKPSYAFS

Structure (SMILES)	activity change, negative = inhibition	Potency
O=C(Cc1nnc(-c2ccncc2)s1)Nc1ccc(F)c(C(F)(F)F)c1	-15.3%	
O=C(Nc1ccc(Cl)c(Cl)c1)Nc1ccnc(-c2ccncc2)n1	-13.1%	
O=C(Nc1ccc(-c2nc3ccccc3[nH]2)cc1)Nc1ccc2c(c1)CCCO2	-2.96% [at 114 µM]	
S=C(Nc1ccc(Cl)c(Cl)c1)Nc1nnc(-c2ccncc2)o1	14.1%	
O=C(Nc1ccc2ccccc2c1)Nc1nnc(-c2ccc(O)cc2)s1	-2.32%	
Cc1cc(NC(=O)Nc2nnc(C3CCCCC3)s2)ccc1Cl	-5.55%	
CN(C(=O)Nc1ccc2ccccc2c1)c1nnc(-c2ccncc2)s1	-14.4%	
O=C(Nc1nnc(-c2ccncc2)s1)NC12CC3CC(CC(C3)C1)C2	15.3%	
O=C(Nc1nnc(-c2ccncc2)s1)Nc1cccc2ccccc12		5.61 µM (active)
O=S(=O)(Cc1ccc(Cl)c(Cl)c1)Nc1nnc(-c2ccncc2)s1	-1.45%	
O=C(Nc1ccc(-n2ccnc2)c(F)c1)Nc1nnc(-c2ccncc2)s1		14.5 µM (active)
O=C(Nc1cc(C(F)(F)F)cc(C(F)(F)F)c1)Nc1nnc(-c2ccncc2)s1	-0.324%	
Cc1cc(Nc2c(Nc3nnc(-c4ccncc4)s3)c(=O)c2=O)ccc1Cl	-12.5%	
COc1ccc(OC)c(-c2nnc(NC(=O)Nc3ccc4ccccc4c3)s2)c1	-3.08%	
O=C(Nc1ccc(Cl)c([N+](=O)[O-])c1)Nc1nnc(-c2ccc(F)cc2)s1	-13.3%	
O=C(Nc1ccc(Cl)c(Cl)c1)Nc1nnc(-c2ccc(F)cc2)s1	-2.99%	
O=C(Nc1ccc(F)c(C(F)(F)F)c1)Nc1nc(-c2ccncc2)cs1	1.56%	
Cc1ccccc1-c1nnc(NC(=O)Nc2ccc3ccccc3c2)s1	-2.23%	
Cc1cc(NC(=O)Nc2cccc(-c3ccncc3)n2)ccc1Br	-25.7%	
Cc1ccc(-c2nnc(NC(=O)Nc3ccc4ccccc4c3)s2)cc1	-2.31%	

Structure (SMILES)	activity change, negative = inhibition	Potency
O=C(Nc1ccc(N2CCOCC2)c(C(F)(F)F)c1)Nc1nnc(-c2ccncc2)s1	-8.29%	
O=C(Nc1nnc(-c2ccncc2)s1)Nc1ccc(Cl)c2ccccc12	-9.83%	
CN1CCN(c2nnc(NC(=O)Nc3ccc(Cl)c(Cl)c3)s2)CC1	1.74%	
O=C(Nc1ccc2ccccc2c1)Nc1nnc(-c2ccc(Cl)cc2Cl)s1	-10.8%	
O=C(Nc1ccc(F)c(C(F)(F)F)c1)Nc1cccc(-c2ccncc2)n1	-25.8%	
O=C(Nc1ccc2ccccc2c1)Nc1nnc(-c2ccccc2F)s1	-6.06%	
O=C(Nc1ccc(Cl)c(Cl)c1)Nc1nnc(N2CCNCC2)s1	-19.8%	
CC(C)(C)c1cccc(NC(=O)Nc2nnc(-c3ccncc3)s2)c1	-0.236%	
S=C(Nc1ccc(Cl)c(Cl)c1)Nc1nnc(-c2ccncc2)s1		2.64 µM (active)
O=C(Nc1ccc2ccccc2c1)Nc1nnc(-c2ccc(Cl)cc2)s1	-5.57%	
O=C(Nc1ccc(Cl)c(Cl)c1)Nc1ccc(-c2ccncc2)s1	-6.64%	
O=c1c(Nc2ccc(Cl)c(Cl)c2)c(Nc2nnc(-c3ccncc3)s2)c1=O		6.46 µM (active)
CCOc1ccc(NC(=O)Nc2ccc(-c3nc4ccccc4[nH]3)cc2)cc1	-5.67% [at 114 µM]	
O=c1c(Nc2ccc(Br)c(Br)c2)c(Nc2nnc(-c3ccncc3)s2)c1=O		20.4 µM (active)
O=C(Nc1ccc2ccccc2c1)Nc1nnc(-c2ccncc2)s1		3.24 µM (active)
Nc1ccc(NC(=O)Nc2nnc(-c3ccncc3)s2)cc1C(F)(F)F	-7.21%	
O=C(Nc1ccc(Cl)c(Cl)c1)Nc1nnc(C2CCCCC2)s1	-3.66%	
O=C(Nc1ccc(Cl)c(Cl)c1)Nc1nnc(Br)s1	-6.98%	
COc1ccc(NC(=O)Nc2ccc(-c3nc4ccccc4[nH]3)cc2)cc1OC	-4.03% [at 114 µM]	
COc1ccc(-c2nnc(NC(=O)Nc3ccc4ccccc4c3)s2)cc1OC	-6.95%	
